# Source: the supplement of paper PMC4206461
# Tested on: Pseudomonas aeruginosa PA14 wild type
# Experiment: respiration area under curve with compound as sole nitrogen source, 24 h (OmniLog AUC (arbitrary units)); higher = more respiration / better utilisation as nitrogen source, active = 2000 or more
# Protocol: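 Biolog Phenotype MicroArray plates PM6-PM8: each di/tripeptide is the sole nitrogen source (IF-0 medium with succinate/ferric citrate and dye mix A). Tetrazolium reduction was read in the OmniLog every 15 min for 24 h at 37°C and summarised as area under the respiration curve (arbitrary units). The paper counts values below 2000 as no respiration and above 8000 as solid respiration. Replicate datasets are averaged.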
row,SMILES,respiration area under curve
1,CC(C)C[C@H](NC(=O)[C@@H](N)[C@@H](C)O)C(=O)O (plate: PM7),7920 (active)
2,NC(N)=NCCC[C@H](N)C(=O)N[C@@H](CO)C(=O)O (plate: PM6),9350 (active)
3,C[C@H](N)C(=O)N[C@@H](CC(N)=O)C(=O)O (plate: PM6),8960 (active)
4,C[C@H](N)C(=O)N[C@@H](C)C(=O)O (plate: PM6),8430 (active)
5,N[C@@H](Cc1c[nH]c2ccccc12)C(=O)N[C@@H](CO)C(=O)O (plate: PM7),4810 (active)
6,C[C@H](N)C(=O)N[C@@H](Cc1c[nH]c2ccccc12)C(=O)O (plate: PM6),4490 (active)
7,CSCC[C@H](N)C(=O)N[C@@H](CCC(N)=O)C(=O)O (plate: PM7),9160 (active)
8,N[C@@H](Cc1c[nH]c2ccccc12)C(=O)N[C@@H](Cc1c[nH]c2ccccc12)C(=O)O (plate: PM7),1430 (inactive)
9,CC(C)[C@H](N)C(=O)N[C@@H](CC(=O)O)C(=O)O (plate: PM7),8160 (active)
10,C[C@@H](O)[C@H](N)C(=O)N[C@@H](CC(=O)O)C(=O)O (plate: PM8),5680 (active)
11,CSCC[C@H](N)C(=O)N[C@@H](Cc1c[nH]c2ccccc12)C(=O)O (plate: PM7),3640 (active)
12,CC[C@H](C)[C@H](NC(=O)[C@H](C)N)C(=O)O (plate: PM8),9130 (active)
13,N[C@@H](Cc1ccccc1)C(=O)NCC(=O)NCC(=O)O (plate: PM8),8700 (active)
14,C[C@@H](NC(=O)CN)C(=O)O (plate: PM8),5060 (active)
15,NCC(=O)N[C@@H](CO)C(=O)O (plate: PM6),7870 (active)
16,CC[C@H](C)[C@H](N)C(=O)N[C@@H](Cc1ccccc1)C(=O)O (plate: PM6),2830 (active)
17,O=C(O)[C@H](Cc1c[nH]c2ccccc12)NC(=O)[C@@H]1CCCN1 (plate: PM8),1260 (inactive)
18,C[C@H](N)C(=O)NCC(=O)O (plate: PM6),8070 (active)
19,N[C@@H](Cc1ccc(O)cc1)C(=O)N[C@@H](CCC(=O)O)C(=O)O (plate: PM7),4890 (active)
20,CC(C)C[C@H](N)C(=O)N[C@@H](Cc1ccccc1)C(=O)O (plate: PM6),6750 (active)

row,SMILES,respiration area under curve
1,NC(N)=NCCC[C@H](N)C(=O)N[C@@H](CCC(=O)O)C(=O)O (plate: PM6),9830 (active)
2,CC[C@H](C)[C@H](NC(=O)[C@@H](N)CC(C)C)C(=O)O (plate: PM6),6260 (active)
3,N[C@@H](CC(=O)O)C(=O)N[C@@H](Cc1c[nH]c2ccccc12)C(=O)O (plate: PM6),2310 (active)
4,CC(C)C[C@H](N)C(=O)N[C@@H](CC(N)=O)C(=O)O (plate: PM8),12400 (active)
5,C[C@@H](O)[C@H](N)C(=O)N[C@@H](CCC(=O)O)C(=O)O (plate: PM7),7240 (active)
6,CSCC[C@H](N)C(=O)N[C@@H](Cc1ccc(O)cc1)C(=O)O (plate: PM8),1560 (inactive)
7,CC[C@H](C)[C@H](N)C(=O)N[C@@H](Cc1c[nH]c2ccccc12)C(=O)O (plate: PM6),1090 (inactive)
8,N[C@@H](Cc1c[nH]c2ccccc12)C(=O)N[C@@H](Cc1ccc(O)cc1)C(=O)O (plate: PM7),1070 (inactive)
9,O=C(O)[C@H](Cc1ccccc1)NC(=O)[C@@H]1CCCN1 (plate: PM7),7250 (active)
10,CC(C)C[C@H](NC(=O)[C@H](CC(C)C)NC(=O)[C@@H](N)CC(C)C)C(=O)O (plate: PM8),5700 (active)
11,CC(C)C[C@H](N)C(=O)NCC(=O)NCC(=O)O (plate: PM8),10400 (active)
12,CSCCC(NC(=O)C(N)CC(C)C)C(=O)O (stereo not given) (plate: PM6),3040 (active)
13,NC(=O)CC[C@H](NC(=O)[C@@H]1CCCN1)C(=O)O (plate: PM7),9790 (active)
14,CC[C@H](C)[C@H](NC(=O)CN)C(=O)O (plate: PM8),7100 (active)
15,CC(C)[C@H](NC(=O)[C@H](C)N)C(=O)O (plate: PM8),9240 (active)
16,N[C@@H](Cc1ccccc1)C(=O)NCC(=O)O (plate: PM7),7630 (active)
17,N[C@@H](CCC(=O)O)C(=O)N[C@@H](CCC(=O)O)C(=O)O (plate: PM6),248 (inactive)
18,CC(C)[C@H](NC(=O)[C@@H](N)CO)C(=O)O (plate: PM7),8700 (active)
19,C[C@H](N)C(=O)N[C@@H](CCC(N)=O)C(=O)O (plate: PM8),11600 (active)
20,C[C@H](N)C(=O)N[C@@H](Cc1ccccc1)C(=O)O (plate: PM6),7710 (active)
